Source: PubChem BioAssay (Tox21)
Results filed as inconclusive are left out. Activity calls are given as the source filed them. Unless noted, the call rests on the fitted dose curve; in most records, active means well fitted curve in the direction sought with a large enough effect in the repeat runs; inconclusive means weak or mixed curves; inactive means no such curve, though single readings can be large; an effect the other way counts as inactive or inconclusive.

Tests used:
[1] = biological target: Aryl hydrocarbon receptor (Homo sapiens) (UniProt P35869); assay: qHTS assay to identify small molecule that activate the aryl hydrocarbon receptor (AhR) signaling pathway (AID 743085);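 further: HG2L7.5c1 human HepG2 liver cells with stably integrated DRE-driven firefly reporter; series mostly up to about 70 µM; nearly all actives have a fitted effect of over 15% in size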
Aryl hydrocarbon receptor (Homo sapiens), sequence (P35869 whole entry, looked up): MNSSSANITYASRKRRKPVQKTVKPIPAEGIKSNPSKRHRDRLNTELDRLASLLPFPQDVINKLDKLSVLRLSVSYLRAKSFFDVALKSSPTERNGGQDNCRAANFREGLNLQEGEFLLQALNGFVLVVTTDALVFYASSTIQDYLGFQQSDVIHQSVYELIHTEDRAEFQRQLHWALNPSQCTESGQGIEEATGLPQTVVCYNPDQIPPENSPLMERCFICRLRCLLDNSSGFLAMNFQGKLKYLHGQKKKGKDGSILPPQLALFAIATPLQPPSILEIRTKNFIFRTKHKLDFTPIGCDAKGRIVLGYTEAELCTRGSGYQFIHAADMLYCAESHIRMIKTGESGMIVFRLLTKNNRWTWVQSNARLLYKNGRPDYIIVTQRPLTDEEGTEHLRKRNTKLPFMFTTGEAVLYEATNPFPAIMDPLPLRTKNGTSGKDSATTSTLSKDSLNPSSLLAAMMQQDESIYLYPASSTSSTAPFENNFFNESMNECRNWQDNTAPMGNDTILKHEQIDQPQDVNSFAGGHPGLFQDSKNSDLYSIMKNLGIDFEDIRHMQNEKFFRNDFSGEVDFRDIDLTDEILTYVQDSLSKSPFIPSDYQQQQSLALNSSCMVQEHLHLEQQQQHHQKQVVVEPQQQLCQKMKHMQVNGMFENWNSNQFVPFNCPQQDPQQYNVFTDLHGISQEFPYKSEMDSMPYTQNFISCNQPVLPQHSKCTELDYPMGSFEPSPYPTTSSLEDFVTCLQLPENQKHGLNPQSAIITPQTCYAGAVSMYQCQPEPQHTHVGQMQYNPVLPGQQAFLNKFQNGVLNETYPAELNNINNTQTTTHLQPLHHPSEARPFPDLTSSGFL
How it was run: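 24 h compound exposure, 37C, HepG2-derived HG2L7.5c1 cells with DRE-responsive luciferase. Readouts: fluorescence viability, then luminescence at room temperature after 30 min.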

[2] = qHTS assay to identify small molecule that activate the aryl hydrocarbon receptor (AhR) signaling pathway - cell viability counter screen (AID 743086);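 further: HepG2 liver cells carrying the AhR DRE luciferase reporter; series mostly up to about 70 µM; nearly all actives have a fitted effect of over 45% in size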
How it was run: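 HepG2-AhR-luc (HG2L7.5c1) cells, 4000/well, treated 24 h at 37 C with compound; viability measured as CellTiter-Fluor fluorescence after 30 min in the same wells as the luciferase read.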

[3] = biological target: Peroxisome proliferator-activated receptor gamma (Homo sapiens) (UniProt P37231); assay: qHTS assay to identify small molecule agonists of the peroxisome proliferator-activated receptor gamma (PPARg) signaling pathway (AID 743094; active means well fitted activation curve with a large enough effect in the signal ratio in the repeat runs, not every such curve was filed as active; the % refers to the signal ratio)
Peroxisome proliferator-activated receptor gamma (Homo sapiens), sequence (P37231 whole entry, looked up): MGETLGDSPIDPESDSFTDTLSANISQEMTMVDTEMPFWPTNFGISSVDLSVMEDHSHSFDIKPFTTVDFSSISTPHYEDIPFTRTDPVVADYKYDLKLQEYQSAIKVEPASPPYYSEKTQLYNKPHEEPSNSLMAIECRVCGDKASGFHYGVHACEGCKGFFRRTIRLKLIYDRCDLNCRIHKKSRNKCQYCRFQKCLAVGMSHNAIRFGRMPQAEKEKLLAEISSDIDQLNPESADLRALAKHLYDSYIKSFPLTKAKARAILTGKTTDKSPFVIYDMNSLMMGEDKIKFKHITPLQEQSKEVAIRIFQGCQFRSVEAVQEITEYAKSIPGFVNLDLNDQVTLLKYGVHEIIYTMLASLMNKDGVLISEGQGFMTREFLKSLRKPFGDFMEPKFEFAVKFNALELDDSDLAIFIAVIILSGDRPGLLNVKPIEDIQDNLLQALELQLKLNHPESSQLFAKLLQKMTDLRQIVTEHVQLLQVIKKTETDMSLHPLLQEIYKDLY
How it was run: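 Beta-lactamase FRET fluorescence was the read-out after a 1 h room-temperature substrate step, following 17 h compound treatment at 37C of HEK293H cells expressing a UAS-driven bla reporter responsive to PPARg.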

[4] = biological target: Peroxisome proliferator-activated receptor gamma (Homo sapiens) (UniProt P37231); assay: qHTS assay to identify small molecule antagonists of the peroxisome proliferator-activated receptor gamma (PPARg) signaling pathway (AID 743191; calls by dose curve; further: series mostly up to about 63 µM; nearly all actives have a fitted effect of over 30% in size)
How it was run: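 GeneBLAzer PPARg UAS-bla HEK293H cells, 5 h post-plating, exposed to compounds 17 h at 37C. LiveBLAzer B/G FRET substrate added for 1 h at room temperature; beta-lactamase reporter read by fluorescence intensity.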

[5] = qHTS assay to identify small molecule antagonists of the peroxisome proliferator-activated receptor gamma (PPARg) signaling pathway - cell viability counter screen (AID 743194); settings: Potency: co-treated with 50 nM rosiglitazone; further: nearly all actives have a fitted effect of over 55% in size
How it was run: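 Cytotoxicity counter screen in PPARg-bla HEK293H cells, same wells as reporter assay. Compounds plus 50 nM rosiglitazone (final) for 17 h at 37 C, then viability read by CellTiter-Glo luminescence.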

[6] = qHTS assay for small molecule agonists of the antioxidant response element (ARE) signaling pathway - cell viability counter screen (AID 743203; calls by dose curve; further: nearly all actives have a fitted effect of over 55% in size)
How it was run: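 HepG2 cells carrying ARE-driven beta-lactamase; 2,000 cells/well; 5 hrs plating; compound pinned from DMSO; 16 hrs 37C/5% CO2; CellTiter-Glo added; 30 min RT; luminescence.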

[7] = qHTS assay for small molecule activators of the heat shock response signaling pathway - cell viability counter screen (AID 743209); further: nearly all actives have a fitted effect of over 50% in size
How it was run: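 Luminescence from CellTiter-Glo, added after the beta-lactamase FRET read, gave the viability signal. Cells were HSE-bla HeLa treated with DMSO-dissolved compounds for 5 h at 37 C following overnight plating.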

[8] = qHTS assay for small molecule activators of the heat shock response signaling pathway (AID 743210; active means well fitted activation curve with a large enough effect in the signal ratio in the repeat runs, with a control signal flat, not every such curve was filed as active; the % refers to the signal ratio; further: series mostly up to about 63 µM)
How it was run: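 HSE-bla HeLa cells (beta-lactamase reporter under heat shock response elements), plated overnight, then exposed to compounds 5 h at 37 C; LiveBLAzer B/G FRET substrate added, 2.5 h at room temperature, fluorescence intensity read.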

[9] = qHTS assay to identify small molecule agonists of the peroxisome proliferator-activated receptor delta (PPARd) signaling pathway - cell viability counter screen (AID 743211); further: nearly all actives have a fitted effect of over 55% in size
How it was run: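 Luminescent ATP viability assay (CellTiter-Glo, 30 min RT) in UAS-bla HEK293H cells carrying the PPAR delta reporter construct, 3000 cells/well, after a 17 h compound treatment at 37 C.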

[10] = qHTS assay to identify small molecule antagonists of the peroxisome proliferator-activated receptor delta (PPARd) signaling pathway - cell viability counter screen (AID 743213); further: nearly all actives have a fitted effect of over 50% in size
How it was run: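 HEK293H cells with the PPARd UAS-bla reporter, co-treated 17 h at 37 C with compounds and L165041 (300 nM final), were lysed with CellTiter-Glo. Luminescence indicated viable cell content.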

[11] = biological target: Peroxisome proliferator-activated receptor delta (Homo sapiens) (UniProt Q03181); assay: qHTS assay to identify small molecule antagonists of the peroxisome proliferator-activated receptor delta (PPARd) signaling pathway (AID 743215; active means well fitted inhibition curve with a large enough effect in the signal ratio in the repeat runs, not every such curve was filed as active; the % refers to the signal ratio;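 further: cells stimulated with agonist L165041 at 300 nM final during compound exposure; series mostly up to about 62 µM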)
Peroxisome proliferator-activated receptor delta (Homo sapiens), sequence (Q03181 whole entry, looked up): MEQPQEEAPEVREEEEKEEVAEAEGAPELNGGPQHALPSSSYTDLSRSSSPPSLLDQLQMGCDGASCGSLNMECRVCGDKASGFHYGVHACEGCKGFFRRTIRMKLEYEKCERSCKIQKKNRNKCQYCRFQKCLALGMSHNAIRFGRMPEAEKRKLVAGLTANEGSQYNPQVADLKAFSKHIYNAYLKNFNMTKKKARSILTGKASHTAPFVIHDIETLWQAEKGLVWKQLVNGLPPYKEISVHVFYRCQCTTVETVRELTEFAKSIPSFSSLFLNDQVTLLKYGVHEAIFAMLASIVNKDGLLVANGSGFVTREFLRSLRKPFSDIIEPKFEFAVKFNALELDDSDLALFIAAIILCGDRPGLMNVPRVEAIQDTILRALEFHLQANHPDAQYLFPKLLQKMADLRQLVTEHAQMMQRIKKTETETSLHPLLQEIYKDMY
How it was run: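 Read-out is beta-lactamase FRET fluorescence, measured 2 h after substrate addition at room temperature. Beforehand, UAS-bla HEK293H cells carrying the PPARd reporter were exposed to compounds with L165041 at 300 nM final for 17 h at 37 C.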

[12] = qHTS assay to identify small molecule agonists of the farnesoid-X-receptor (FXR) signaling pathway - cell viability counter screen (AID 743218); further: nearly all actives have a fitted effect of over 45% in size
How it was run: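 HEK 293T FXR-bla cells; 5 h pre-incubation, 16 h compound exposure at 37 C; LiveBLAzer substrate 2 h RT, then CellTiter-Glo 30 min RT, luminescence.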

[13] = qHTS assay to identify small molecule antagonists of the farnesoid-X-receptor (FXR) signaling pathway - cell viability counter screen (AID 743221; active means well fitted cell-killing curve with a large enough effect in the repeat runs, not every such curve was filed as active; further: nearly all actives have a fitted effect of over 50% in size)
How it was run: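 In GeneBLAzer FXR-UAS-bla HEK 293T cells stimulated with 50 uM chenodeoxycholic acid (final), compounds acted for 16 h at 37 C. Viability was assessed afterwards by CellTiter-Glo luminescence.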

[14] = qHTS assay to identify small molecule agonists of the vitamin D receptor (VDR) signaling pathway - cell viability counter screen (AID 743224); further: series mostly up to about 63 µM; nearly all actives have a fitted effect of over 50% in size
How it was run: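 Luminescence from CellTiter-Glo, read after 30 min at room temperature, reports viability of VDR-bla cells treated with compounds for 16 h at 37C in the wells used for the beta-lactamase FRET read.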

[15] = qHTS assay for small molecule agonists of the antioxidant response element (ARE) signaling pathway (AID 743202; active means well fitted activation curve with a large enough effect in the signal ratio in the repeat runs, not every such curve was filed as active; the % refers to the signal ratio)
How it was run: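 ARE-bla HepG2 cells (beta-lactamase reporter under the antioxidant response element), plated 5 hours, then exposed to compounds 16 hours at 37 C. LiveBLAzer B/G FRET substrate added for 2 hours at room temperature; fluorescence intensity read.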

[16] = biological target: Peroxisome proliferator-activated receptor delta (Homo sapiens) (UniProt Q03181); assay: qHTS assay to identify small molecule agonists of the peroxisome proliferator-activated receptor delta (PPARd) signaling pathway (AID 743212; calls by dose curve)
How it was run: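 GeneBLAzer UAS-bla HEK293H cells carrying a PPARδ construct were exposed to compounds at 37 °C. Beta-lactamase activity was read by FRET fluorescence after 2 h at room temperature with LiveBLAzer B/G substrate.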

[17] = biological target: Vitamin D3 receptor (Homo sapiens) (UniProt P11473); assay: qHTS assay to identify small molecule agonists of the vitamin D receptor (VDR) signaling pathway (AID 743222; calls by dose curve)
Vitamin D3 receptor (Homo sapiens), sequence (P11473 whole entry, looked up): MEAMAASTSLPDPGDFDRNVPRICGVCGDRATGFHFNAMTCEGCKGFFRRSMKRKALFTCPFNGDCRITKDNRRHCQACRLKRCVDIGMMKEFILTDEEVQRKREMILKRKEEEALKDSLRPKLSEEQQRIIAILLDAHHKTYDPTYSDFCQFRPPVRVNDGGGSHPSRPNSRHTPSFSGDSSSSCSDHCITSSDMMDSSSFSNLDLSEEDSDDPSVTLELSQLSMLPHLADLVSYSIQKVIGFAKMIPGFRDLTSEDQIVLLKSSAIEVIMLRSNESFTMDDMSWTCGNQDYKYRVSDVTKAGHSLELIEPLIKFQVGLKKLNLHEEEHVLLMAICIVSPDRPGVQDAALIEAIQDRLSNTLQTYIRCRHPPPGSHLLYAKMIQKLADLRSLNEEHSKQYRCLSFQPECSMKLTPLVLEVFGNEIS
How it was run: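 VDR-bla cells, 2,000/well; 4 h preincubation 37C; cpd (DMSO) 16 h; LiveBLAzer B/G substrate 2 h RT; fluorescence intensity read.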

[18] = biological target: Vitamin D3 receptor (Homo sapiens) (UniProt P11473); assay: qHTS assay to identify small molecule antagonists of the vitamin D receptor (VDR) signaling pathway (AID 743223; active means well fitted inhibition curve with a large enough effect in the signal ratio in the repeat runs, not every such curve was filed as active; the % refers to the signal ratio)
How it was run: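 Agonist 1alpha,25-dihydroxyvitamin D3 (3 nM in well) was added with each compound to VDR-bla cells preincubated 4 h. Cells stood 16 h at 37C, then FRET substrate 2 h at room temperature; fluorescence intensity recorded.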

[19] = biological target: Bile acid receptor (Homo sapiens) (UniProt Q96RI1); assay: qHTS assay to identify small molecule antagonists of the farnesoid-X-receptor (FXR) signaling pathway (AID 743217; active means well fitted inhibition curve with a large enough effect in the signal ratio in the repeat runs, not every such curve was filed as active; the % refers to the signal ratio)
Bile acid receptor (Homo sapiens), sequence (Q96RI1 whole entry, looked up): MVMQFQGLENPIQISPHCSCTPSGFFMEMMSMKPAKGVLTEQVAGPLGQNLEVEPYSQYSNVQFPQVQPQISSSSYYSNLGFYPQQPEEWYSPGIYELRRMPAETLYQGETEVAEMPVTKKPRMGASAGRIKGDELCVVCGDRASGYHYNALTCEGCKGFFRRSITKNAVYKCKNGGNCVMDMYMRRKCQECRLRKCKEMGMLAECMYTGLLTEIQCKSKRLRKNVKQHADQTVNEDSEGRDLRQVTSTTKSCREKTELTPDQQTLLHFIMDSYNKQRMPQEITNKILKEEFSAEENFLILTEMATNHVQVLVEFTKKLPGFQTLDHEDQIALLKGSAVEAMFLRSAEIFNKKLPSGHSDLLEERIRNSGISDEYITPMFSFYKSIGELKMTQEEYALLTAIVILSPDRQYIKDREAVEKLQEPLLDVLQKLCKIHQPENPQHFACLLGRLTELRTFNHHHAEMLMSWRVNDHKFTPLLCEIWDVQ
How it was run: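 HEK 293T FXR-UAS-bla, 5000 cells/well; compound + CDCA 50 uM final; 16 h, 37 °C; B/G FRET substrate 2 h RT; fluorescence.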

[20] = biological target: Bile acid receptor (Homo sapiens) (UniProt Q96RI1); assay: qHTS assay to identify small molecule agonists of the farnesoid-X-receptor (FXR) signaling pathway (AID 743220; active means well fitted activation curve with a large enough effect in the signal ratio in the repeat runs, not every such curve was filed as active; the % refers to the signal ratio)
How it was run: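 Beta-lactamase reporter under UAS control in GeneBLAzer FXR HEK 293T cells (5000/well) measured with LiveBLAzer FRET substrate after 2 h at room temperature. Compound exposure lasted 16 h at 37C.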

Measured: Potency

CCC(C)(C#N)N=NC(C)(C#N)CC (stereo unspecified)
inactive: [1] | [2] | [3] | [4] | [5] | [6] | [7] | [8] | [9] | [10] | [11] | [12] | [13] | [14]

CC1NCCOC1c1ccccc1 (stereo unspecified)
inactive: [1] | [2] | [3] | [4] | [15] | [6] | [7] | [8] | [9] | [16] | [10] | [11] | [12] | [13] | [17] | [18] | [14]

CC(C)(C)C(=O)Cl
inactive: [1] | [2] | [3] | [4] | [5] | [15] | [6] | [7] | [8] | [9] | [16] | [11] | [19] | [12] | [20] | [13] | [14]

ClC(Cl)(Cl)Cl
inactive: [1] | [2] | [3] | [4] | [5] | [15] | [6] | [7] | [9] | [16] | [10] | [19] | [12] | [20] | [13] | [17] | [18] | [14]

CC(C)(O)C(Cl)(Cl)Cl
inactive: [1] | [2] | [3] | [4] | [15] | [6] | [7] | [16] | [11] | [19] | [12] | [20] | [13] | [17] | [18]

CC(O)CCl (stereo unspecified)
inactive: [1] | [2] | [3] | [4] | [5] | [6] | [7] | [8] | [9] | [16] | [11] | [19] | [20] | [13] | [17] | [14]

BrCC1CO1 (stereo unspecified)
inactive: [1] | [2] | [3] | [4] | [5] | [15] | [6] | [7] | [8] | [9] | [11] | [19] | [20] | [17] | [18] | [14]

CCOc1cc(OP(=S)(OC)OC)nc(CC)n1
inactive: [1] | [2] | [3] | [4] | [15] | [6] | [7] | [8] | [16] | [10] | [11] | [12] | [13] | [17] | [14]

CCCC(C)(COC(N)=O)COC(N)=O
inactive: [1] | [2] | [3] | [4] | [5] | [15] | [6] | [7] | [8] | [9] | [16] | [10] | [11] | [12] | [13] | [17] | [18] | [14]

C[C@@H](N)[C@@H](O)c1ccccc1
inactive: [1] | [2] | [3] | [4] | [5] | [15] | [6] | [7] | [9] | [16] | [12] | [13] | [14]

NCC1(CC(=O)O)CCCCC1
inactive: [1] | [2] | [3] | [4] | [5] | [15] | [6] | [7] | [8] | [9] | [16] | [10] | [12] | [13] | [17] | [14]

CC(=NC#N)N(C)Cc1ccc(Cl)nc1
inactive: [1] | [2] | [3] | [4] | [5] | [15] | [6] | [7] | [8] | [9] | [16] | [10] | [12] | [13] | [17] | [18] | [14]

ClCCCCl
inactive: [1] | [2] | [3] | [4] | [5] | [15] | [6] | [7] | [8] | [9] | [16] | [19] | [12] | [20] | [13] | [17] | [18] | [14]

CN(C)CCN(C)C
inactive: [1] | [2] | [3] | [4] | [5] | [15] | [6] | [7] | [9] | [16] | [10] | [11] | [19] | [12] | [20] | [13] | [17] | [18] | [14]

COc1ccc(CN2CCNCC2)c(OC)c1OC
inactive: [1] | [2] | [3] | [4] | [15] | [6] | [7] | [9] | [16] | [10] | [11] | [19] | [12] | [20] | [13] | [14]

C=CC1(C)OC(=O)N(c2cc(Cl)cc(Cl)c2)C1=O (stereo unspecified)
inactive: [1] | [2] | [3] | [4] | [15] | [6] | [7] | [8] | [9] | [16] | [11] | [19] | [12] | [20] | [13] | [17] | [18] | [14]

CCC(=O)c1ccc(Cl)cc1
inactive: [1] | [2] | [3] | [4] | [5] | [15] | [6] | [7] | [8] | [9] | [16] | [10] | [11] | [12] | [13] | [17] | [18] | [14]
